# Measurements reported in US20210230599, “STEM-LOOP COMPOSITIONS AND METHODS FOR INHIBITING INTERLEUKIN-8” (VITRISA THERAPEUTICS, INC., published 2021).
# Target: Interleukin-8 (IL8, CXCL8), C-terminal His-tagged (Homo sapiens, UniProt P10145 SEQ:1-72)
# Experiment: competition; competition TR-FRET; L1 deleted, described as complete loss
# Details: tags: C-terminal 6xHis (Sino Biological); ssRNA; 2'-F G, 2'-OMe A/C/U, 5' C6NH2, 3' idT
# Protocol: To better understand the sequence requirements and to confirm the stem structures of members of the Aptamer 3 family as determined from sequence covariation analysis from both the primary and secondary (degenerate) selections, a series of variants which included mutations and deletions to the predicted stems were synthesized and screened (Table 24). Activity of each of these variants were tested using a time resolved competition TR-FRET assay in which the labeled parent Aptamer 3 was competed with increasing concentrations of unlabeled variants for binding to IL8 (FIG. 14). Briefly, 2-fold dilutions of thermally equilibrated aptamers were made in TR-FRET Buffer (50 mM MOPS, pH 7.4, 125 mM NaCl, 5 mM KCl, 50 μM CHAPS, 0.1 mg/mL BSA, 1 mM CaCl₂, and 1 mM MgCl₂). 5 μL of aptamer or control solution was added to 5 μl mix of 10 nM C-terminal His-tagged-IL8, 60 nM ALEXA FLUOR® 647-labeled Aptamer, and 5 nM anti-His-Eu (Perkin Elmer) in a black wall low volume 384 well plate (Greiner). […] The plate was read on a Biotek CYTATION™ 5 plate reader. […]
# To confirm the importance of this residue, molecules were made and tested in which either loop L1 was deleted entirely (Aptamer 40) or was mutated to 5′-U-3′(Aptamer 41). In both cases, there was a complete loss of activity (>10-fold) as determined by competition TR-FRET assay (Table 25 and FIG. 15).
row,Sequence,binding signal
1,GAUGCGGUAGAUUACGGGUAGAGUGACCGCAUC,> 10 fold worse than Aptamer 3
